High-throughput results (PubChem BioAssay)
BoNT A protease = inhibitors of Botulinum neurotoxin A light chain protease. multiplex microsphere protease substrate cleavage, flow cytometry. inhibition, % at 10 µM. 360,000 tested, 0.17% active; also: plate controls were buffer without enzyme for full effect and enzyme alone for no effect
BoNT F protease = BoNT F light chain protease inhibition | Multiplex microsphere protease cleavage assay, flow cytometry | inhibition, % at 10 µM | 360,000 tested, 0.22% active | AID 588497; in the data active = inhibition above about 35%, passing the limit was not always enough; inconclusive = no clear call, values can overlap the other calls; also: plate controls were buffer without enzyme for full effect and enzyme alone for no effect
Bead autofluor = compound fluorescence in toxin protease inhibitor counterscreen; compound autofluorescence counterscreen, microsphere flow cytometry; stronger effect = higher value; fluorescence intensity (concentration not given with the values); 360,000 tested, 3.1% active; AID 624483; in the data active = fluorescence intensity above about 16000; inconclusive = no clear call, values can overlap the other calls
Anthrax LF inh2 = anthrax lethal factor protease inhibition; multiplex microsphere protease cleavage assay, LF; inhibition, % at 10 µM; P15917; 360,000 tested, 0.12% active; also: plate controls were buffer without enzyme for full effect and enzyme alone for no effect
Target sequence (P15917 whole entry, looked up): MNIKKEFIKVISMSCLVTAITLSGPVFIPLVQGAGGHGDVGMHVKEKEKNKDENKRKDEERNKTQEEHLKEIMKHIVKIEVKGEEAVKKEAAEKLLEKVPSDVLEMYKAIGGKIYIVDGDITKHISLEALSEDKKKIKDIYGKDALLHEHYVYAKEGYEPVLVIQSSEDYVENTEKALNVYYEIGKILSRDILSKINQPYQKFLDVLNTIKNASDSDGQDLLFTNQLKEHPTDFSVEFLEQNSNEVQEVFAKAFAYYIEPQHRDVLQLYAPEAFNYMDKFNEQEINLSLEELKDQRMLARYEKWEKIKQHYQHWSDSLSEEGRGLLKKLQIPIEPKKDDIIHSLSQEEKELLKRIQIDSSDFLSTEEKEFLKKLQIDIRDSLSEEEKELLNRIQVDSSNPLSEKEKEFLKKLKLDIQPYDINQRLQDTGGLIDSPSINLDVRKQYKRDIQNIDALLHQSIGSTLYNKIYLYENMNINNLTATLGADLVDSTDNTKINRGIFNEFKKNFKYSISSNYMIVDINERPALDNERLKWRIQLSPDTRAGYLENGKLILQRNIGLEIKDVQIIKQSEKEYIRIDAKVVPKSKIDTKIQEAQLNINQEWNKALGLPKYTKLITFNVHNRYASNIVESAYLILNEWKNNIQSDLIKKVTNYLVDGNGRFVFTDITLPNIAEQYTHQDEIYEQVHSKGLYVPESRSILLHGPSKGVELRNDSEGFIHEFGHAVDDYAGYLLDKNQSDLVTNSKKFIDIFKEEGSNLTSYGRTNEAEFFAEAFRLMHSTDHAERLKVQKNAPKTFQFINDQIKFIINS
MazF activator = activators of E. coli MazEF toxin-antitoxin RNase. AID 504720. FAM/BHQ RNA-DNA oligo cleavage fluorescence, 5 h. P0AE70. 350,000 tested, 0.32% active. activation, % at 20 µM; in the data active = activation above about 50%
* marks the source's active call; other numbers are inactive results; ? = inconclusive; . = not tested or not shown; + = active, no number. The list is not random: actives were taken first. Their share in the collection is about 3.6%. Rule as the data show it, unless noted: active = inhibition above about 30%; inconclusive = no clear call, values can overlap the other calls; inactive = below that.

SMILES	BoNT A protease	BoNT F protease	Bead autofluor	Anthrax LF inh2	MazF activator
COC(=O)C1=C(C)N(Cc2ccco2)C(=O)/C1=C\c1ccc(N(C)C)cc1	-1	-5	9085	-3	+
CCCC(=O)Nc1ccc(Oc2ccc(NC(=O)CCC)cc2)cc1	?	-2	19816*	0	-1
Cc1ccc(CSCCNC(=O)CSCc2ccc([N+](=O)[O-])cc2)cc1	0	-3	20785*	-3	-9
CCCC1=C(C(=O)OCC)C(c2cccs2)C(C#N)=C(N)O1 (centres undefined)	0	-1	22890*	0	-1
COc1cc(C)c(CN2CCSCC2)cc1C	-3	-35	3976	-8	4
CCn1c(CCc2ccccc2)nnc1SCC(N)=O	4	37*	3042	28	13
COc1ccc(Cl)cc1NC(=O)c1cnc2sccn2c1=O	0	0	6294	5	-15
COc1ccc(CCN2C(=O)C3C4C=CC(C3C2=O)C2C(=O)N(CCc3ccc(OC)c(OC)c3)C(=O)C42)cc1OC (centres undefined)	2	2	19991*	-5	-1
CCOc1ccc(NC(=S)NC(=O)c2ccco2)cc1	-1	-18	3267	-5	2
CC1(C)CN(c2ccccc2)N(Cc2ccc(F)cc2)C1=O	8	11	18014*	-1	-3
CC(NC(=O)c1csc2ccccc12)C1CCCO1 (centres undefined)	?	-4	16909*	1	10
CCc1cccc(C)c1NC(=S)NCc1ccc2[nH]c(C)cc2c1	40*	-122	2743	-105	1
Cc1cc(=O)c2c(=O)[nH][nH]c2[nH]1	0	-7	3717	-2	9
CC(C)CCNC(=O)C(c1ccco1)N(Cc1ccccc1)C(=O)c1snc(C(N)=O)c1N (centres undefined)	2	2	22391*	-3	1
CN(C(=O)CSCC(=O)Nc1ccc(Cl)cc1)C1CCCCC1	0	0	3730	4	-3
COc1cc(-c2nc3cnccc3n2C)cc(OC)c1OC	-2	?	4496	-2	0
Cc1cc(C(=O)NNC(=O)c2ccc(NC(=O)CC#N)cc2)c(C)o1	-1	-10	3893	-4	6
CC1(C)C(c2ccccc2)=NC(c2ccc(F)cc2)N1O (centres undefined)	0	0	7918	-4	0
CCOC(=O)/C(=N\Nc1ccccc1)S(=O)(=O)c1ccccc1	-1	-3	23295*	-7	5
Cc1nc2sc3c(c2c(=O)n1N)CCC3	-1	-1	4292	-1	4
Cc1ccc(C2=CC(c3ccc(N(C)C)cc3)n3nnnc3N2)cc1 (centres undefined)	1	2	5364	-3	64*
Cc1cccc2cc(C(c3nnnn3Cc3ccccc3)N3CCN(c4ccccc4)CC3)c(=O)[nH]c12 (centres undefined)	-4	-8	18218*	-3	-11
O=C(Nc1ccccc1F)N1CCCC1c1cccnc1 (centres undefined)	?	?	3917	4	4
CC(C)Cc1cc(C(=O)N2N=C(C(F)F)CC2(O)C(F)F)c2ccccc2n1 (centres undefined)	-10	-12	22633*	0	8
COc1ccc(-c2cc(CCCC(=O)NCCc3ccccc3)no2)cc1	0	-4	3846	-2	-2
SMILES	BoNT A protease	BoNT F protease	Bead autofluor	Anthrax LF inh2	MazF activator
Cc1ccc(CCNC(=O)C2CCC(=O)N2CCc2ccccc2)cc1 (centres undefined)	-2	9	3838	-3	4
CC(C)(C)NC(=O)C1Cc2ccccc2CN1C(=O)Nc1cccc(Cl)c1 (centres undefined)	0	-7	2516	-6	113*
Cc1c(N=Cc2ccc(-c3ccc(Cl)cc3)o2)c(=O)n(-c2ccccc2)n1C	-1	-12	2587	-5	2
N=C1N(/N=C/c2ccccc2)C(=Nc2ccccc2)C(=S)N1c1ccccc1	13	-2	18941*	14	10
O=C(CSc1nnc(-c2ccccc2F)n1CCc1ccccc1)Nc1ccc2[nH]c(=O)[nH]c2c1	0	-3	2195	-2	3
COC(=O)c1ccc(S(=O)(=O)NCCSc2nnc3c4ccccc4n(C)c3n2)cc1	?	-2	23909*	0	0
COc1ccc(C(=O)N2CCN(c3ccc(NC(=O)Cc4ccccc4)cc3)CC2)cc1	-1	-5	5722	-4	-18
Cc1ccc(Cl)cc1NC(=O)c1cccc(OC(F)F)c1	8	5	20132*	-4	2
CCOc1ccc(NC(=O)CSc2nnc(C3CC3)n2N)cc1	0	2	23438*	0	3
CC(NS(=O)(=O)c1cc2c3c(c1)CCC(=O)N3CCC2)c1ccccc1 (centres undefined)	.	.	.	.	-2
CCn1c(=O)c2ccccc2n(Cc2ccccc2C)c1=O	5	11	2893	-4	3
